# Source: publication PMC7862700, “An all-to-all approach to the identification of sequence-specific readers for epigenetic DNA modifications on cytosine”
# Columns and labels:
# Test in all cases: DAPPL (digital affinity profiling via proximity ligation, sequencing); 10 mM Tris-HCl pH 7.5, 50 mM NaCl, 1 mM DTT, 4% glycerol, room temperature, 30 min; GST-TFs on glutathione beads, 16-mer random dsDNA library, 0.1% formaldehyde crosslink after washing; high values mean tight binding
# FLI1 = molecular target: T1, FLI1 (Homo sapiens, UniProt Q01543 1-452); conditions: protein: recombinant; tags: N-terminal GST; dsDNA, one strand shown
# T1 sequence: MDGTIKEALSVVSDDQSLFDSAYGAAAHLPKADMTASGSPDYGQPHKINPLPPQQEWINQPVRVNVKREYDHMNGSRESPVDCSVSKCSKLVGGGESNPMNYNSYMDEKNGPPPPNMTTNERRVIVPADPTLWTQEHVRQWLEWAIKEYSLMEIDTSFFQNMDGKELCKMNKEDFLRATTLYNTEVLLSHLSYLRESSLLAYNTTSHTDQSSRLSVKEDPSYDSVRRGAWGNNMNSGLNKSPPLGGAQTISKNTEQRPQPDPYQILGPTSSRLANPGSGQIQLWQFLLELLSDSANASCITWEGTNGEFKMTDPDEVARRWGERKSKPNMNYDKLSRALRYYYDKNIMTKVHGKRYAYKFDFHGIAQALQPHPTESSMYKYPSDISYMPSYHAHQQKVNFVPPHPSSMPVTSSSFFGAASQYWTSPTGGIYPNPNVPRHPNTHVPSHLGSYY
# Method in brief: (§1)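 GST fusions of human transcription factors were expressed in yeast and captured with glutathione beads. Once given DNA barcodes and pooled alongside a tag-only sample, they were incubated for 30 min at room temperature with 200 nmole of a random double-stranded 16-mer DNA library in Tris/NaCl/DTT/glycerol buffer, then washed, crosslinked (0.1% formaldehyde), proximity-ligated, PCR-amplified and sequenced on an Illumina NextSeq500. The binding signal of each hexamer is its read frequency for a factor divided by its frequency for the tag-only sample.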
# ELK1 = molecular target: T2, ELK1 (Homo sapiens, UniProt P19419 1-428); conditions: protein: recombinant; tags: N-terminal GST; dsDNA, one strand shown
# T2 sequence: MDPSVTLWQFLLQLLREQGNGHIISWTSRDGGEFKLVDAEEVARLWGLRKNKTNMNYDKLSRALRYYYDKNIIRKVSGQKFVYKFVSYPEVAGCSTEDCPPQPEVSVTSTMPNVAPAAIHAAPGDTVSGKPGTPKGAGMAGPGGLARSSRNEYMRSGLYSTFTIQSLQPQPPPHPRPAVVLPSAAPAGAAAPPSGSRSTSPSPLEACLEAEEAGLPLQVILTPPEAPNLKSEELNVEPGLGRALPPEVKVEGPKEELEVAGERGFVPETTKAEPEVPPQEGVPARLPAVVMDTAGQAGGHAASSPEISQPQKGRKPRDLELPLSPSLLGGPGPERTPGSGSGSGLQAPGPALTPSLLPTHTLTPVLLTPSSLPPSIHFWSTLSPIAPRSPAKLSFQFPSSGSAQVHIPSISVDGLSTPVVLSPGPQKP
# Method in brief: as §1
# GABPA = molecular target: T3, GABPA (Homo sapiens, UniProt Q06546 1-454); conditions: protein: recombinant; tags: N-terminal GST; dsDNA, one strand shown
# T3 sequence: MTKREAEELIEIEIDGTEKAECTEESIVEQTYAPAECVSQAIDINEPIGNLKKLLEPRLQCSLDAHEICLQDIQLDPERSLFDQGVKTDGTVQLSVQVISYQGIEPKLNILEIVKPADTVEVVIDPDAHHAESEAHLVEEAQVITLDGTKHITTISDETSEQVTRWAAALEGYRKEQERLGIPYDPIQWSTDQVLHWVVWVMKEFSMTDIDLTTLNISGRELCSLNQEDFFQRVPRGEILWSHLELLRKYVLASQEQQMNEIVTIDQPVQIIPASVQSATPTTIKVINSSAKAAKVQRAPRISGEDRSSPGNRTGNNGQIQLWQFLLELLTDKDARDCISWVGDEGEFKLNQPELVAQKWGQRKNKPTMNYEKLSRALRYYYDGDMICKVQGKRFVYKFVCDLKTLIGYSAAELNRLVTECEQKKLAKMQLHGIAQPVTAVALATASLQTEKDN
# Method in brief: as §1
# ERG = molecular target: T4, ERG (Homo sapiens, UniProt P11308 1-479); conditions: protein: recombinant; tags: N-terminal GST; dsDNA, one strand shown
# T4 sequence: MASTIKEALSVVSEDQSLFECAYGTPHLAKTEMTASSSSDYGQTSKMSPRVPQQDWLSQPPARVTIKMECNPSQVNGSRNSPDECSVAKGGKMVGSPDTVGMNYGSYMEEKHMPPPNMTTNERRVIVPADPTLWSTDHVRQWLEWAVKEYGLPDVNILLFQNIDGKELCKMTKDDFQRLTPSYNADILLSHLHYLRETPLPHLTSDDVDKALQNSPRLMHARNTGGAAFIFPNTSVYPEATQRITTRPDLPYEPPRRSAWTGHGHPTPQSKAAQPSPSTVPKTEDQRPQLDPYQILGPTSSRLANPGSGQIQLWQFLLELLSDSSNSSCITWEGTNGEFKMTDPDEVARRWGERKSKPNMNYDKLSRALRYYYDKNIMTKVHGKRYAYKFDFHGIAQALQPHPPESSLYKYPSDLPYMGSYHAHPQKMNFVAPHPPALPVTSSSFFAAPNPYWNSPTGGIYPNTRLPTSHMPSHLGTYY
# Method in brief: as §1
# ELF1 = ELF1 (Homo sapiens, UniProt P32519 1-619); conditions: protein: recombinant; tags: N-terminal GST; dsDNA, one strand shown
# Method in brief: as §1
# EHF = molecular target: T5, EHF (Homo sapiens, UniProt Q9NZC4 1-300); conditions: protein: recombinant; tags: N-terminal GST; dsDNA, one strand shown
# T5 sequence: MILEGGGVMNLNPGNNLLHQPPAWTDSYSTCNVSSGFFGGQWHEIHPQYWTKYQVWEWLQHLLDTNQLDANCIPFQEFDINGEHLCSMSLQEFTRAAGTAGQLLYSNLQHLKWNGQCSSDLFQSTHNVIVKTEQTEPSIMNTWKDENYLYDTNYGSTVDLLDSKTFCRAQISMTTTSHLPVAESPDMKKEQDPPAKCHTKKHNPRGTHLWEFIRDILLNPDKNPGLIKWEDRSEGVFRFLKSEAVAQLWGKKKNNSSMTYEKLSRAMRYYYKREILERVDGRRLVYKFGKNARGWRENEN
# Method in brief: as §1
# SPI1 = SPI1 (Homo sapiens, UniProt P17947 1-270); conditions: protein: recombinant; tags: N-terminal GST; dsDNA, one strand shown
# Method in brief: as §1
# SPIB = SPIB (Homo sapiens, UniProt Q01892 1-262); conditions: protein: recombinant; tags: N-terminal GST; dsDNA, one strand shown
# Method in brief: as §1
# ELK3 = molecular target: T6, ELK3 (Homo sapiens, UniProt P41970 1-407); conditions: protein: recombinant; tags: N-terminal GST; dsDNA, one strand shown
# T6 sequence: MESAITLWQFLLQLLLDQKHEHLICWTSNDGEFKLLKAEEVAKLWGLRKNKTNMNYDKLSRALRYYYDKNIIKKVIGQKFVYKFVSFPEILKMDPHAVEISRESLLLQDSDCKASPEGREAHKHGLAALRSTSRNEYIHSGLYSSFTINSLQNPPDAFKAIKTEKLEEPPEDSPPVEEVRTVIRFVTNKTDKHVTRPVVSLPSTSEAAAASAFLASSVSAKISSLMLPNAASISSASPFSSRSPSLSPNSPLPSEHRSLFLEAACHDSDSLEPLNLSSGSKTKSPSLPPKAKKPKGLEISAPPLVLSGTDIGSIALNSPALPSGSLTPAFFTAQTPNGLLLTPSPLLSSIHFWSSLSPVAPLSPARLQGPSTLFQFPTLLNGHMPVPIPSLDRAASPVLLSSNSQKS
# Method in brief: as §1
# FEV = molecular target: T7, FEV (Homo sapiens, UniProt Q99581 1-238); conditions: protein: recombinant; tags: N-terminal GST; dsDNA, one strand shown
# T7 sequence: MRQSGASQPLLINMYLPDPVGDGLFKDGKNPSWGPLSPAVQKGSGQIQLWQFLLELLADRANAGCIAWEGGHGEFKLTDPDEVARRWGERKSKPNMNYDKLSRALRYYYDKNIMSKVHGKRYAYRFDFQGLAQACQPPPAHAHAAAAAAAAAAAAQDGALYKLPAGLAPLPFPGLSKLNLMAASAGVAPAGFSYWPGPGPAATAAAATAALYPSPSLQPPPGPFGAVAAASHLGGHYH
# Method in brief: as §1
# ETV5 = ETV5 (Homo sapiens, UniProt P41161 1-510); conditions: protein: recombinant; tags: N-terminal GST; dsDNA, one strand shown
# Method in brief: as §1
# HSF1 = HSF1 (Homo sapiens, UniProt Q00613 1-529); conditions: protein: recombinant; tags: N-terminal GST; chain copies: 3; dsDNA, one strand shown
# Method in brief: as §1
# SPIC = molecular target: T8, SPIC (Homo sapiens, UniProt Q8N5J4 1-248); conditions: protein: recombinant; tags: N-terminal GST; dsDNA, one strand shown
# T8 sequence: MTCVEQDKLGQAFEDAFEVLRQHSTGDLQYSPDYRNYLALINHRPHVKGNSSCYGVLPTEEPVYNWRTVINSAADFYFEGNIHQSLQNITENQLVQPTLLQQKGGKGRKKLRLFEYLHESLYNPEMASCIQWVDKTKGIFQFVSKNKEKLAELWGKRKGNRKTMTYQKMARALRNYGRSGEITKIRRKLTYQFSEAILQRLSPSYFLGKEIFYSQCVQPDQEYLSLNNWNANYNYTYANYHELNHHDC
# Method in brief: as §1
# ELF4 = ELF4 (Homo sapiens, UniProt Q99607 1-663); conditions: protein: recombinant; tags: N-terminal GST; dsDNA, one strand shown
# Method in brief: as §1
# ELK4 = molecular target: T9, ELK4 (Homo sapiens, UniProt P28324-2 1-405); conditions: protein: recombinant; tags: N-terminal GST; dsDNA, one strand shown
# T9 sequence: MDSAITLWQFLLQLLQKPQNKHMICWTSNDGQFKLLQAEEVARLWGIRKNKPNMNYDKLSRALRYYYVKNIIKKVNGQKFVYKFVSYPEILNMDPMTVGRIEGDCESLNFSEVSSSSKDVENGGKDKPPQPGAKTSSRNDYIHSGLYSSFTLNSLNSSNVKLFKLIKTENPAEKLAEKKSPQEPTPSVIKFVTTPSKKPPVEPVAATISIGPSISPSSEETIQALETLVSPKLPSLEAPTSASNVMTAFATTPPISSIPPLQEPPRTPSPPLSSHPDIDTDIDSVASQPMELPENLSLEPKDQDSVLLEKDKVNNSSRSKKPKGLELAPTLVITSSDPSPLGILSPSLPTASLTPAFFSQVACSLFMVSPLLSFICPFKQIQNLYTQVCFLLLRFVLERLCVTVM
# Method in brief: as §1
# ETV2 = molecular target: T10, ETV2 (Homo sapiens, UniProt O00321 1-342); conditions: protein: recombinant; tags: N-terminal GST; dsDNA, one strand shown
# T10 sequence: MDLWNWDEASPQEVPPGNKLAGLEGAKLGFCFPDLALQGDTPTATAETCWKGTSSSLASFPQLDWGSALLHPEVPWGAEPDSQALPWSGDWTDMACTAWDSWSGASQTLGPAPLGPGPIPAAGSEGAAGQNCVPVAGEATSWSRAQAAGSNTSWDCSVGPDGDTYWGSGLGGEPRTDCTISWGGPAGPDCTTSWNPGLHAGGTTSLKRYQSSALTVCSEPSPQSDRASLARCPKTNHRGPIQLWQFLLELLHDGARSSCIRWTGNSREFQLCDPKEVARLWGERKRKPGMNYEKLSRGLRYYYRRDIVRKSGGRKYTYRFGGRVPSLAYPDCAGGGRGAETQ
# Method in brief: as §1
# ELF3 = molecular target: T11, ELF3 (Homo sapiens, UniProt P78545 1-371); conditions: protein: recombinant; tags: N-terminal GST; dsDNA, one strand shown
# T11 sequence: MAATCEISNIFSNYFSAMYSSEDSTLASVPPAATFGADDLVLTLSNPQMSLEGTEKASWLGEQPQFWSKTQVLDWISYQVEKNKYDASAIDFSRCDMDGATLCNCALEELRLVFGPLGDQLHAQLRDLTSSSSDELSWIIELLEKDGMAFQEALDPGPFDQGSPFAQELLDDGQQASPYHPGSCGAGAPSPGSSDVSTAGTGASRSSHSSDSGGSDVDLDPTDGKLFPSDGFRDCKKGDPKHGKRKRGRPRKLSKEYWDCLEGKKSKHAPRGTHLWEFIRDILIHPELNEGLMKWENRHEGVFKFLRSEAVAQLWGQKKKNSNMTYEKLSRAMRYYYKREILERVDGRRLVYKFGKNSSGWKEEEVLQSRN
# Method in brief: as §1
# CRX = CRX (Homo sapiens, UniProt O43186 1-299); conditions: protein: recombinant; tags: N-terminal GST; dsDNA, one strand shown
# Method in brief: as §1
# ETV1 = ETV1 (Homo sapiens, UniProt P50549 1-477); conditions: protein: recombinant; tags: N-terminal GST; dsDNA, one strand shown
# Method in brief: as §1
# Sequence of ETV1 (P50549 whole entry): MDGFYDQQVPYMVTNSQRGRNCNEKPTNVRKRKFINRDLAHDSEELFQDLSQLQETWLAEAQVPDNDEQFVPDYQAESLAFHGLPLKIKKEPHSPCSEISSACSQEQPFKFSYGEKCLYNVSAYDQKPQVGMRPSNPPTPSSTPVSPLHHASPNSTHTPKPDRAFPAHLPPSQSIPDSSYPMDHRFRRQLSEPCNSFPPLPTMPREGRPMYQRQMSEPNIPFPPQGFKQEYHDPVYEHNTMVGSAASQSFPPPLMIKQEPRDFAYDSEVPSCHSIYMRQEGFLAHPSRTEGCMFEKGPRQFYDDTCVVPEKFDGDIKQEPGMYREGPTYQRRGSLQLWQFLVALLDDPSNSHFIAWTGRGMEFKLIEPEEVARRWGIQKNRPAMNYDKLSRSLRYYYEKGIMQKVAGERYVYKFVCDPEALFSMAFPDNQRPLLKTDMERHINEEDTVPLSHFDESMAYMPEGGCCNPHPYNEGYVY
# Sequence of ELF4 (Q99607 whole entry): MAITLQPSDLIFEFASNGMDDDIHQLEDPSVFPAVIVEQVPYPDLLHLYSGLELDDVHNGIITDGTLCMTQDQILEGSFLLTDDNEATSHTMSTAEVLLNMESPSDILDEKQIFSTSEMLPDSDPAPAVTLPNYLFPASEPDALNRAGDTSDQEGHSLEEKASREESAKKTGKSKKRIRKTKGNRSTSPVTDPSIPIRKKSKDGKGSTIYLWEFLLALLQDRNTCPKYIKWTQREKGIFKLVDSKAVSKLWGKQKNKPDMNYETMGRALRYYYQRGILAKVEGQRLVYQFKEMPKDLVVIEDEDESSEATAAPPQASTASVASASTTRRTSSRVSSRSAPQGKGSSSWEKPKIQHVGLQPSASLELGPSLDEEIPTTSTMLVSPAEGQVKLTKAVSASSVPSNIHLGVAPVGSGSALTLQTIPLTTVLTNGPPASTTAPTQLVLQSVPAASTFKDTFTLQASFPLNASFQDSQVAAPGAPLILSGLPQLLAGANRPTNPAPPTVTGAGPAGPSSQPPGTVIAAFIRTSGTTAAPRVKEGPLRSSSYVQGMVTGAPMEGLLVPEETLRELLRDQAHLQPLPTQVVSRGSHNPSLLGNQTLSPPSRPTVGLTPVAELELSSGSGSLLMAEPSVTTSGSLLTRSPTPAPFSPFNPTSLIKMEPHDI
# Sequence of SPIB (Q01892 whole entry): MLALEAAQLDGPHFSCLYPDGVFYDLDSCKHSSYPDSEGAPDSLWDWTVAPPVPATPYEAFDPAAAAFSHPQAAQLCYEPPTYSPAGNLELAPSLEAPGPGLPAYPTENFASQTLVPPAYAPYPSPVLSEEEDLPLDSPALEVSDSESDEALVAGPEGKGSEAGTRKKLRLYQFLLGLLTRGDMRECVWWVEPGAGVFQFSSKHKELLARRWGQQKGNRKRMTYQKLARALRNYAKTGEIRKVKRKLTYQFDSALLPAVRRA
# Sequence of ETV5 (P41161 whole entry): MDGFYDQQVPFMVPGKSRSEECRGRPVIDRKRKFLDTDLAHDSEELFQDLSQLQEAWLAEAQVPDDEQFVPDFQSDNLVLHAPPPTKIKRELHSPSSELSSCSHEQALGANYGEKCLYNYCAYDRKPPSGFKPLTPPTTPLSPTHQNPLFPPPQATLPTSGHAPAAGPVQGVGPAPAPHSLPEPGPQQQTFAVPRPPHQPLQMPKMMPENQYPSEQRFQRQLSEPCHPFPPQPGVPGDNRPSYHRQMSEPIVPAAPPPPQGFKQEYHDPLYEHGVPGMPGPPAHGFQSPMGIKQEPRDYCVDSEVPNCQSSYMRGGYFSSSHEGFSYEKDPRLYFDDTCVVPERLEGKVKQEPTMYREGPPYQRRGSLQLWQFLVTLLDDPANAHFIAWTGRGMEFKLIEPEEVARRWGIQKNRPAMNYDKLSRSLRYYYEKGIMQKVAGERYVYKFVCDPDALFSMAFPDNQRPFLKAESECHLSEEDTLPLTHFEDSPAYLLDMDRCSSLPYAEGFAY
# Sequence of CRX (O43186 whole entry): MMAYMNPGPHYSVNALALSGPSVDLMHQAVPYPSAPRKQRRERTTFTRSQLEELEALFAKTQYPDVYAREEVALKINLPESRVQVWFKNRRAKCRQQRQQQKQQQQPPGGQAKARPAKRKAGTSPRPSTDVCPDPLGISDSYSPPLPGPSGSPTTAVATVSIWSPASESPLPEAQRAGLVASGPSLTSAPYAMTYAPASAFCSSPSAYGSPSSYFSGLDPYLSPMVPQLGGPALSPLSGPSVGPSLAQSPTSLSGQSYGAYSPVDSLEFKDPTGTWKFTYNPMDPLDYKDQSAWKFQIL
# Sequence of HSF1 (Q00613 whole entry): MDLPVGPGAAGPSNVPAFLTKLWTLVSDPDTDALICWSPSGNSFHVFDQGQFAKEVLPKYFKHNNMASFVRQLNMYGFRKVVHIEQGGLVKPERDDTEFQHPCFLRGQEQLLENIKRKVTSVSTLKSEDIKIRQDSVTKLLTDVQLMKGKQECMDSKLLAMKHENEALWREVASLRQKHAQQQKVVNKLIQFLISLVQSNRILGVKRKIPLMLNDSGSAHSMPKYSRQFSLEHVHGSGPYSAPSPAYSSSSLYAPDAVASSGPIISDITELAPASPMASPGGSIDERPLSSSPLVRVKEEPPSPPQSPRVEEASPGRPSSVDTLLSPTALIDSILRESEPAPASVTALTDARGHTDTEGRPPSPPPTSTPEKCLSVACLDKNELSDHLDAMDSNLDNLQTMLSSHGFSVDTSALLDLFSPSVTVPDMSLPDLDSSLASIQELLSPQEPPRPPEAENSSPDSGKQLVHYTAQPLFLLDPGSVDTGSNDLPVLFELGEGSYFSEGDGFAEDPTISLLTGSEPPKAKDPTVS
# Sequence of ELF1 (P32519 whole entry): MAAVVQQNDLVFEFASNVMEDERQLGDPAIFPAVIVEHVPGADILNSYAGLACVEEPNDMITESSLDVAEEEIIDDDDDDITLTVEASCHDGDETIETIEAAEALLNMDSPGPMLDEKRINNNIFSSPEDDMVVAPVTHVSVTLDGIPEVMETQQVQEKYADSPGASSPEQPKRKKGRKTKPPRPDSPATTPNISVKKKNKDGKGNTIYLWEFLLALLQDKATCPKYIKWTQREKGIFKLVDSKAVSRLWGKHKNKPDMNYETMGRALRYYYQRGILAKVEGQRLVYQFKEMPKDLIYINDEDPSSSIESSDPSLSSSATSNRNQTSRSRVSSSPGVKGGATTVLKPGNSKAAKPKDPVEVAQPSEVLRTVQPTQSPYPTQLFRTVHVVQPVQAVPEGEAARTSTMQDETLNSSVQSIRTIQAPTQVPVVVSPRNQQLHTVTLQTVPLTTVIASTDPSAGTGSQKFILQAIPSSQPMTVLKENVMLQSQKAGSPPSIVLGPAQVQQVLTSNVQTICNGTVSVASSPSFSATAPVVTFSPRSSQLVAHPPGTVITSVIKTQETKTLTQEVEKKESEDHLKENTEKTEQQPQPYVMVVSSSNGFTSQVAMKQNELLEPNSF
sequence,measurement,setting,value
TACACA,binding signal,FLI1,"1.21 fold enrichment (6-mer frequency, TF over GST control)"
same,binding signal,ELK1,"1.14 fold enrichment (6-mer frequency, TF over GST control)"
same,binding signal,GABPA,"1.15 fold enrichment (6-mer frequency, TF over GST control)"
same,binding signal,ERG,"1.26 fold enrichment (6-mer frequency, TF over GST control)"
same,binding signal,ELF1,"1.21 fold enrichment (6-mer frequency, TF over GST control)"
same,binding signal,EHF,"1.25 fold enrichment (6-mer frequency, TF over GST control)"
same,binding signal,SPI1,"1.11 fold enrichment (6-mer frequency, TF over GST control)"
same,binding signal,SPIB,"1.23 fold enrichment (6-mer frequency, TF over GST control)"
same,binding signal,ELK3,"1.18 fold enrichment (6-mer frequency, TF over GST control)"
same,binding signal,FEV,"1.21 fold enrichment (6-mer frequency, TF over GST control)"
same,binding signal,ETV5,"1.2 fold enrichment (6-mer frequency, TF over GST control)"
same,binding signal,HSF1,"1.05 fold enrichment (6-mer frequency, TF over GST control)"
same,binding signal,SPIC,"1.35 fold enrichment (6-mer frequency, TF over GST control)"
same,binding signal,ELF4,"1.2 fold enrichment (6-mer frequency, TF over GST control)"
same,binding signal,ELK4,"1.26 fold enrichment (6-mer frequency, TF over GST control)"
same,binding signal,ETV2,"1.12 fold enrichment (6-mer frequency, TF over GST control)"
same,binding signal,ELF3,"1.22 fold enrichment (6-mer frequency, TF over GST control)"
same,binding signal,CRX,"1.09 fold enrichment (6-mer frequency, TF over GST control)"
same,binding signal,ETV1,"1.2 fold enrichment (6-mer frequency, TF over GST control)"
